D2 ag-1: HTS Assay for Allosteric Agonists of the Human D2 Dopamine Receptor: Primary Screen for Agonists; D(2) dopamine receptor (Homo sapiens), P14416; HEK293 T-REx D2 cells, calcium flux agonist mode; activation, % at 2 µM; actives 0.53% (n = 340,000); AID 485358, 2010;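 active = activation over 3 SD above normal in the single-dose calcium agonist read, cut at about 30% in these data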; also: 0% is about no effect
Target sequence (P14416 whole entry, looked up): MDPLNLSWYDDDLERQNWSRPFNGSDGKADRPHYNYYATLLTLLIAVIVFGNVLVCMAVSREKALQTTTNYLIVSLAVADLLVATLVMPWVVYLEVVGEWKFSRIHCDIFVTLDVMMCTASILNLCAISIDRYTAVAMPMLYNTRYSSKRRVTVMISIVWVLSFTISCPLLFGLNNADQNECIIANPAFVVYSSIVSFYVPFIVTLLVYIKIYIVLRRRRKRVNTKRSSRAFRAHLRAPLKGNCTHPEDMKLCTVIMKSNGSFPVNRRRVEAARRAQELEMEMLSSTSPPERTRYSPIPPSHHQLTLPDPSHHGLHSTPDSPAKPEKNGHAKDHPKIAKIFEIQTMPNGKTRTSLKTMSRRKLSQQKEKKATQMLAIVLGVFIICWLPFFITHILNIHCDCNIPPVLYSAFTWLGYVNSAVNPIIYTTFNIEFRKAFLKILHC
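HEK293 Trex D2 cells, tetracycline-induced, o/n 30 C 5% CO2; no-wash Ca dye, RT 30–90 min; 10-cycle baseline, 23 nl cpd added, kinetic Ca read 180 s; agonist hits = positive Ca response.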
D2 antag: HTS Assay for Allosteric Antagonists of the Human D2 Dopamine Receptor: Primary Screen for Antagonists; D(2) dopamine receptor (Homo sapiens), P14416; HEK293 TREx D2 cells, calcium flux, dopamine EC80; inhibition, % at 10 µM; actives 2% (n = 340,000); in the data active = inhibition above about 30%; inactive = below that, where a call was filed; also: 0% is about no effect
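Tetracycline-induced HEK293 T-REx cells expressing D2 force-coupled to calcium signalling were dye-loaded, exposed to compound for 180 s, then challenged with an EC80 of dopamine; calcium flux was followed kinetically for a further 180 s.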
D2 ag-2: Beta-Arrestin HTS for Positive Allosteric Modulators of the Human D2 Dopamine Receptor: Agonists; actives 0.084% (n = 360,000); DiscoveRx PathHunter D2 beta-arrestin, luminescence, 90 min; 100% = 57 uM dopamine signal; activation, % (concentration not given with the values); D(2) dopamine receptor (Homo sapiens), P14416; in the data active = activation above about 40%; inconclusive = between about 15% and that limit
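Agonist mode: compounds alone added to overnight-plated D2 PathHunter cells for 90 min at 37 C, with 57 uM final dopamine (EC100) defining full response. Beta-arrestin recruitment detected by chemiluminescent reagent, read after 1 h at ambient temperature.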
D2 PAM-1: HTS Assay for Positive Allosteric Modulators of the Human D2 Dopamine Receptor: Primary Screen for Potentiators | HEK293 T-REx D2, calcium flux, EC20 dopamine potentiation | actives 0.34% (n = 340,000) | AID 485347, 2010 | potentiation, % at 10 µM;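 active = potentiation over 3 SD above the plate norm, cut at about 30% in these data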; also: 0% is about no effect
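Potentiation of an EC20 dopamine calcium response is measured in a force-coupled, tetracycline-inducible Hek293 Trex D2 line. Compound-only kinetic reads over 180 s flag agonists before dopamine addition.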
D2 PAM-2: Beta-Arrestin HTS for Positive Allosteric Modulators of the Human D2 Dopamine Receptor: Potentiators. DiscoveRx D2 beta-arrestin cells, luminescence, 90 min; 100% = 57 uM dopamine signal. potentiation, % (no concentration beside the values). AID 624464, 2012. actives 0.23% (n = 360,000); in the data active = potentiation above about 50%; inconclusive = mostly about 30% to 49%
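PathHunter D2 cells, attached overnight at 37 deg C, received compound in DMSO plus dopamine at EC20 (50 nM final) for 90 min at 37 deg C. Beta-arrestin recruitment was read as luminescence after 1 h with detection reagent at ambient temperature.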
Numbers without * were called inactive; ? = inconclusive; . = not tested or not shown. The list is not random: actives were taken first. Their share in the collection is about 2.4%.

SMILES	D2 ag-1	D2 antag	D2 ag-2	D2 PAM-1	D2 PAM-2
CCCCNc1ccc2c3c(cccc13)C(=O)N(CCCC)C2=O	185*	81*	6	-28	-4
CNC(=O)CSc1nnc(COc2ccc([N+](=O)[O-])cc2)n1C	-1	76*	-2	.	1
CN(CCCCN1CCOCC1)Cc1nc(-c2ccc3c(c2)OCO3)no1	0	2	-1	-3	-12
C=CCNC(=O)c1ccccc1Cl	0	40*	0	-2	-6
CCNC(=O)c1ccccc1SCC(=O)Nc1ccc(F)cc1	0	23	-3	35*	-7
CCOC(=O)c1ccccc1NC(=O)N1CCN2CCCCC2C1 (stereo unspecified)	0	.	.	-6	.
COc1ccc(NC(=O)C2CCCN(S(=O)(=O)c3ccc4c(c3)CCCC(=O)N4)C2)cc1OC (stereo unspecified)	1	.	.	-8	.
C/C(=N\N=C1/SC(CC(=O)O)C(=O)N1c1ccccc1)c1ccc(C)cc1 (stereo unspecified)	-3	30*	-2	-15	-6
CCS(=O)(=O)N1CCCC(C(=O)NCCOC)C1 (stereo unspecified)	0	.	.	.	.
COc1cccc(/C=N/N2C(=O)CSC2=S)c1O	0	10	5	-2	-2
Cc1ccc(C)c(CS(=O)(=O)c2cn(CC(=O)N(C(C)C)C(C)C)c3ccccc23)c1	0	.	.	-4	.
COc1ccc(OCC(=O)NCCCN2CCOCC2)cc1	1	32*	2	-4	-4
COc1ccc(NC(=O)N2CCCC(C(=O)NC(C)C)C2)cc1 (stereo unspecified)	0	33*	-1	-3	4
Cc1ccc(-c2onc3ccc(C4(C)OCCO4)cc23)cc1	.	.	13	.	69*
C=CCn1c(=NC(=O)c2ccccc2[N+](=O)[O-])sc2cc(S(C)(=O)=O)ccc21	-1	3	?	13	71*
CCCCOc1ccc(Cn2c(=O)sc3ccccc32)cc1OC	0	.	.	3	.
O=C(O)c1cccc2c1C(=O)c1cc([N+](=O)[O-])cc([N+](=O)[O-])c1-2	.	.	74*	.	8
COc1ccc(CN2CCN(C(=O)c3cccs3)CC2)cc1	81*	95*	9	-23	5
Cc1ccc(C)c(N2CCN(CCCNC(=O)CCn3c(=O)c4cccn4c4cccnc43)CC2)c1	1	-34	-2	-25	-27
COc1ccc(C2=NOC(C(=O)NCc3ccc(F)cc3)C2)cc1OC (stereo unspecified)	0	8	1	37*	-8
COc1ccc2oc(C(=O)OCC(=O)N3CCN(C(C)=O)CC3)c(C)c2c1	1	-9	-4	-2	28
Cc1ccc(-n2c(=O)c3c4c(sc3n(CC(=O)c3ccc(Cl)cc3)c2=O)CCC4)cc1C	.	.	.	3	.
Cc1cccc(N2CCN(CC3CCCCC3)CC2)c1C	1	73*	-4	-38	-5
Cc1noc(NS(=O)(=O)c2ccc(NC(=O)c3ccc(Br)cc3)cc2)c1C	.	.	.	-3	.
CC(C)CCN(Cc1ccco1)C(=O)Cn1ncc2c([nH]c3ccccc32)c1=O	1	.	.	-14	.
SMILES	D2 ag-1	D2 antag	D2 ag-2	D2 PAM-1	D2 PAM-2
Cc1oc2cc(O)ccc2c(=O)c1Oc1ccccc1Br	-2	37*	-3	-6	2
CCN(CC)C(=O)c1ccc(C)c(Br)c1	0	31*	0	-6	1
CCOC(=O)C(NC(=O)c1ccc(OC)cc1)(Nc1cc(C)on1)C(F)(F)F (stereo unspecified)	-1	9	0	-4	-6
O=C(Nc1cccc(Cl)c1)c1cnc2sc(N3CCCC3)nn2c1=O	0	.	.	4	.
Cc1cc(C(=O)CSc2nnc(N)s2)c(C)n1CCc1ccc(F)cc1	0	43*	-3	-5	-14
Cc1cccc(-n2nc([N+](=O)[O-])c(=NCc3cccnc3)n2O)c1	0	-6	?	-4	68*
O=C(Nc1nc(-c2ccc(S(=O)(=O)N3CCOCC3)cc2)cs1)c1ccccc1	-1	1	1	33*	?
Cc1ccc(CCNC(=O)CCn2nc(-c3ccc(Cl)cc3)ccc2=O)cc1	0	.	.	-6	.
CCOc1ccc(Nc2c(S(=O)(=O)c3ccc(Cl)cc3)cnc3ccc(OC)cc23)cc1	0	.	.	5	.
CCOc1ccc(-c2c(C(=O)N/N=C/c3cccs3)nnn2-c2nonc2N)cc1	1	16	?	23	-9
COc1ccc2c(c1)cc1c(=O)n(CC(=O)NCCc3ccccc3)nc(C)n12	0	.	.	-3	.
Cc1cccc(S(=O)(=O)NCCc2cn3ccccc3n2)c1	-2	32*	4	-5	-6
Cc1oc(-c2cccc(Cl)c2)nc1CSc1nc2c(c(=O)[nH]1)CCC2	-1	8	-1	-1	-7
Cc1cc2cc(CNC(=S)NCc3ccccc3)ccc2n1C	1	45*	2	16	-3
CN1CCN(CCC(=O)Nc2cccc(Br)c2)CC1	0	7	-1	-14	-11
NNC(=O)CNS(=O)(=O)c1ccc([N+](=O)[O-])cc1	2	49*	7	8	15
COc1ccc(-c2c(C)nn3c(N4CCN(Cc5ccccc5)CC4)cc(C)nc23)cc1OC	0	26	-5	31*	-1
COC(=O)NCC(c1cccnc1)N1CCOCC1 (stereo unspecified)	0	25	-6	-1	-10
COc1ccc(CC(=O)NC2CC(=O)N(c3cccc(F)c3)C2)cc1 (stereo unspecified)	0	.	.	-1	.
Cc1ccccc1-c1noc(-c2ccc(NCc3ccco3)c([N+](=O)[O-])c2)n1	0	.	.	0	.
COc1ccc(N(CC(=O)Nc2cccnc2)S(=O)(=O)c2ccc(C)cc2)cc1Cl	5	4	-1	.	-20
Cc1cccc(-n2c(=O)c3c4c(sc3n3cnnc23)CCCC4)c1	.	.	.	-5	.
COc1ccc(CCNS(=O)(=O)c2cc3c4c(c2)CC(=O)N4CCC3)cc1	0	35*	-3	-4	-4
COc1ccc(NC(=O)CCc2nnc3ccc(N4CCC(C)CC4)nn23)cc1	1	-6	-1	-3	-4
